This note sets out measurements from the supplement of paper PMC4206461.

The test system of the assay is Pseudomonas aeruginosa PA14 wild type. Briefly: respiration area under curve with compound as sole nitrogen source, 24 h (OmniLog AUC (arbitrary units)); higher = more respiration / better utilisation as nitrogen source, active = 2000 or more. On the procedure: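 Biolog Phenotype MicroArray plates PM6-PM8: each di/tripeptide is the sole nitrogen source (IF-0 medium with succinate/ferric citrate and dye mix A). Tetrazolium reduction was read in the OmniLog every 15 min for 24 h at 37°C and summarised as area under the respiration curve (arbitrary units). The paper counts values below 2000 as no respiration and above 8000 as solid respiration. Replicate datasets are averaged.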
For the compound `C[C@H](NC(=O)[C@@H](N)Cc1c[nH]c2ccccc12)C(=O)O` (plate: PM7), the “respiration area under curve” value is 5630 (active).

Regarding `CC(C)C[C@H](NC(=O)CN)C(=O)O` (plate: PM6), the “respiration area under curve” value was 1880 (inactive).

As to `NC(Cc1c[nH]c2ccccc12)C(=O)NC(Cc1ccccc1)C(=O)O` (stereo not given) (plate: PM7), the “respiration area under curve” value is 547 (inactive).

On to `CSCC[C@H](NC(=O)[C@@H](N)Cc1ccccc1)C(=O)O` (plate: PM8), for which the “respiration area under curve” value is 1220 (inactive).

Take `NC(=O)C[C@H](N)C(=O)N[C@@H](CCC(=O)O)C(=O)O` (plate: PM6): the “respiration area under curve” value was 5930 (active).

For `CC(C)[C@H](NC(=O)[C@@H](N)CC(=O)O)C(=O)O` (plate: PM6), the “respiration area under curve” value was 4290 (active).

`CC(C)C[C@H](NC(=O)[C@@H](N)Cc1c[nH]c2ccccc12)C(=O)O` (plate: PM7): the “respiration area under curve” value is 3760 (active).

Turning to `CC(C)C[C@H](NC(=O)[C@@H](N)[C@@H](C)O)C(=O)O` (plate: PM7), the “respiration area under curve” value was 7920 (active).

`CC(C)[C@H](NC(=O)CN)C(=O)O` (plate: PM6): the “respiration area under curve” value is 4270 (active).

`NC(N)=NCCC[C@H](N)C(=O)N[C@@H](Cc1ccc(O)cc1)C(=O)O` (plate: PM6): the “respiration area under curve” value was 9840 (active).

Turning to `CC(C)[C@H](N)C(=O)N[C@@H](C)C(=O)O` (plate: PM8), the “respiration area under curve” value is 6590 (active).

With `CC(C)C[C@H](NC(=O)[C@@H](N)CC(=O)O)C(=O)O` (plate: PM6), the “respiration area under curve” value was 2690 (active).

In the case of `CSCC[C@H](N)C(=O)N[C@@H](Cc1c[nH]c2ccccc12)C(=O)O` (plate: PM7), the “respiration area under curve” value was 3640 (active).

Take `CC(C)C[C@H](N)C(=O)NCC(=O)O` (plate: PM6): the “respiration area under curve” value is 8220 (active).

Consider `O=C(O)[C@@H]1C[C@@H](O)CN1C(=O)[C@@H]1CCCN1` (plate: PM7), for which the “respiration area under curve” value is 0 (inactive).

Take `N[C@@H](Cc1ccccc1)C(=O)N[C@@H](CCC(=O)O)C(=O)O` (plate: PM8): the “respiration area under curve” value was 2920 (active).

Turning to `C[C@H](NC(=O)[C@@H](N)Cc1ccc(O)cc1)C(=O)O` (plate: PM7), the “respiration area under curve” value was 11200 (active).

Take `CC(C)[C@H](NC(=O)[C@H](C)N)C(=O)O` (plate: PM8): the “respiration area under curve” value is 9240 (active).

With `CC(C)C[C@H](N)C(=O)N[C@@H](CC(N)=O)C(=O)O` (plate: PM8), the “respiration area under curve” value is 12400 (active).

With `C[C@H](N)C(=O)NCC(=O)O` (plate: PM6), the “respiration area under curve” value is 8070 (active).

Consider `C[C@@H](O)[C@H](N)C(=O)N[C@@H](CCCN=C(N)N)C(=O)O` (plate: PM7), for which the “respiration area under curve” value was 15400 (active).

For the compound `CSCCC(NC(=O)C(N)CC(C)C)C(=O)O` (stereo not given) (plate: PM6), the “respiration area under curve” value was 3040 (active).

Consider `C[C@@H](O)[C@H](N)C(=O)N[C@@H](CO)C(=O)O` (plate: PM8), for which the “respiration area under curve” value is 7920 (active).

On to `O=C(O)[C@H](Cc1c[nH]c2ccccc12)NC(=O)[C@@H]1CCCN1` (plate: PM8), for which the “respiration area under curve” value was 1260 (inactive).

As to `CC(C)[C@H](NC(=O)[C@@H](N)CO)C(=O)O` (plate: PM7), the “respiration area under curve” value is 8700 (active).

With `CC[C@H](C)[C@H](NC(=O)[C@@H]1CCCN1)C(=O)O` (plate: PM8), the “respiration area under curve” value was 7540 (active).

Consider `CC(C)[C@H](NC(=O)[C@@H](N)Cc1ccc(O)cc1)C(=O)O` (plate: PM8), for which the “respiration area under curve” value is 7430 (active).

Take `O=C(O)CC[C@H](NC(=O)[C@@H]1CCCN1)C(=O)O` (plate: PM8): the “respiration area under curve” value was 7660 (active).

As for `N[C@@H](Cc1ccccc1)C(=O)N[C@@H](Cc1ccc(O)cc1)C(=O)O` (plate: PM8), the “respiration area under curve” value is 2350 (active).

Turning to `CC[C@H](C)[C@H](NC(=O)[C@H](C)N)C(=O)O` (plate: PM8), the “respiration area under curve” value is 9130 (active).

`CC(C)C[C@H](N)C(=O)N1CCC[C@H]1C(=O)O` (plate: PM8): the “respiration area under curve” value is 9370 (active).

Turning to `NC(=O)CC[C@H](NC(=O)[C@@H](N)CC(=O)O)C(=O)O` (plate: PM8), the “respiration area under curve” value was 9700 (active).

Turning to `C[C@@H](O)[C@H](N)C(=O)N1CCC[C@H]1C(=O)O` (plate: PM7), the “respiration area under curve” value was 13000 (active).

`C[C@H](O)[C@@H](NC(=O)CN)C(=O)O` (plate: PM8): the “respiration area under curve” value was 0 (inactive).

As to `N[C@@H](Cc1c[nH]c2ccccc12)C(=O)NCC(=O)O` (plate: PM7), the “respiration area under curve” value is 3340 (active).

Consider `CSCC[C@H](N)C(=O)N[C@@H](CCC(=O)O)C(=O)O` (plate: PM7), for which the “respiration area under curve” value is 1960 (inactive).

On to `C[C@H](N)C(=O)N[C@@H](Cc1ccc(O)cc1)C(=O)O` (plate: PM6), for which the “respiration area under curve” value was 6830 (active).

With `N[C@@H](Cc1c[nH]c2ccccc12)C(=O)N[C@@H](Cc1ccc(O)cc1)C(=O)O` (plate: PM7), the “respiration area under curve” value is 1070 (inactive).

`N[C@@H](CO)C(=O)N[C@@H](Cc1ccccc1)C(=O)O` (plate: PM7): the “respiration area under curve” value was 7090 (active).

In the case of `N[C@@H](CC(=O)O)C(=O)N[C@@H](CC(=O)O)C(=O)O` (plate: PM6), the “respiration area under curve” value was 119 (inactive).
